Laboratory results taken from PubChem BioAssay (Tox21).
“And” between values parts separate entries of the source, which are not always exact repeats. Identical values can stand only once. Results filed as inconclusive are left out. Where a call stands in place of a potency, no number is given. The source holds several records for some structures; these can differ, active in one and inactive in another. The source made the active and inactive calls. Unless noted, the call rests on the fitted dose curve; in most records, active means well fitted curve in the direction sought with a large enough effect in the repeat runs; inconclusive means weak or mixed curves; inactive means no such curve, though single readings can be large; an effect the other way counts as inactive or inconclusive.

How the values were obtained:
[1] = qHTS RealTime-Glo MT Cell Viability Assay in HEK293 cells - 0 hour (AID 1224880); further: nearly all actives have a fitted effect of over 45% in size; further: potency means the concentration at half of the fitted maximal effect
How it was run: (§1)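 Luminescence readout at each listed time point; HEK293, 600 cells/well, RealTime-Glo MT reagent added with cells; compounds pinned (23 nL in DMSO) after 5 h at 37 C; continuous culture at 37 C.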

[2] = A CellTox Green Cytotoxicity Assay to monitor cytotoxicity in HEK293 cells - 32 hour (AID 1224881); further: nearly all actives have a fitted effect of over 40% in size; further: potency means the concentration at half of the fitted maximal effect
How it was run: (§2)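 Read-out: fluorescence of a cell-impermeant cyanine dye staining DNA of dead cells, proportional to cytotoxicity. HEK293, 600 cells/well with reagent, compound (23 nL DMSO) added after 5 h; reads at 0, 8, 16, 24, 32, 40 h.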

[3] = A CellTox Green Cytotoxicity Assay to monitor cytotoxicity in HepG2 cells - 0 hour (AID 1224882); further: nearly all actives have a fitted effect of over 35% in size
How it was run: (§3)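 HepG2, 600 cells/well premixed w/ CellTox Green; 5 h settle, 37 C/5% CO2; pintool cpd add (DMSO); 37 C, 40 h; fluorescence read at 0, 8, 16, 24, 32, 40 h.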

[4] = A CellTox Green Cytotoxicity Assay to monitor cytotoxicity in HepG2 cells - 32 hour (AID 1224883); further: nearly all actives have a fitted effect of over 50% in size; further: potency means the concentration at half of the fitted maximal effect
How it was run: as §3

[5] = A CellTox Green Cytotoxicity Assay to monitor cytotoxicity in HEK293 cells - 8 hour (AID 1224884); further: nearly all actives have a fitted effect of over 35% in size
How it was run: as §2

[6] = qHTS RealTime-Glo MT Cell Viability Assay in HepG2 cells - 16 hour (AID 1224885); further: nearly all actives have a fitted effect of over 50% in size; further: potency means the concentration at half of the fitted maximal effect
How it was run: (§4)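 HepG2 cells were seeded at 600 cells/well together with NanoLuc luciferase and a cell-permeant prosubstrate, preincubated 5 h at 37 C/5% CO2, then pin-dosed with compounds in DMSO. Nonlytic luminescence from viable cells was read at each time point.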

[7] = qHTS RealTime-Glo MT Cell Viability Assay in HEK293 cells - 24 hour (AID 1224886); further: nearly all actives have a fitted effect of over 50% in size; further: potency means the concentration at half of the fitted maximal effect
How it was run: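 HEK293 cells were seeded at 600 cells/well together with NanoLuc luciferase and cell-permeant prosubstrate, preincubated 5 h at 37 C/5% CO2, then given compound in DMSO by pintool. Luminescence from viable-cell prosubstrate reduction was read repeatedly over 40 h.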

[8] = qHTS RealTime-Glo MT Cell Viability Assay in HEK293 cells - 8 hour (AID 1224887); further: nearly all actives have a fitted effect of over 50% in size; further: potency means the concentration at half of the fitted maximal effect
How it was run: as §1

[9] = A CellTox Green Cytotoxicity Assay to monitor cytotoxicity in HEK293 cells - 16 hour (AID 1224888); further: nearly all actives have a fitted effect of over 35% in size
How it was run: as §2

[10] = A CellTox Green Cytotoxicity Assay to monitor cytotoxicity in HepG2 cells - 8 hour (AID 1224890); further: nearly all actives have a fitted effect of over 45% in size; further: potency means the concentration at half of the fitted maximal effect
How it was run: as §3

[11] = qHTS assay to identify small molecule antagonists of the estrogen receptor alpha (ER-alpha) signaling pathway using the BG1 cell line in the presence of 0.1 nM 17-beta-estradiol - cell viability counter screen (AID 1259241); further: nearly all actives have a fitted effect of over 40% in size; further: potency means the concentration at half of the fitted maximal effect
How it was run: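 Viability in VM7Luc4E2 cells after 22 hr compound exposure under 0.1 nM 17beta-estradiol stimulation, by CellTiter-Fluor.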

[12] = qHTS assay to identify small molecule antagonists of the androgen receptor (AR) signaling pathway using the MDA cell line in the presence of 0.5 nM R1881 - cell viability counter screen (AID 1259242); further: nearly all actives have a fitted effect of over 45% in size
How it was run: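 Live-cell protease fluorescence, CellTiter-Fluor, 30 min at 37C. Cells: MDA-kb2, 3,000/well, preincubated 5 hr. Compounds plus 0.5 nM R1881 final, 16 hr, 37C, 0% CO2.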

[13] = qHTS assay to identify small molecule HDAC inhibitors (AID 1259364); further: potency means the concentration at half of the fitted maximal effect;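 further: wild-type HCT-116 cells with endogenous class I/II HDAC activity; nearly all actives have a fitted effect of over 45% in size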
How it was run: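 HCT-116 (wild type), 1,500 cells/well, overnight; compound 2 hr 37C 5% CO2; HDAC-Glo I/II reagent 30 min RT; luminescence readout.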

[14] = qHTS assay to identify small molecule HDAC inhibitors - cell viability counter screen (AID 1259365)
How it was run: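 Cytotoxicity was gauged in wild-type HCT-116 cells after a brief 2hr treatment with DMSO-dissolved compounds at 37C and 5% CO2, using CellTiter-Glo luminescence developed for 30min at room temperature.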

[15] = qHTS assay to identify small molecule antagonists of the sonic hedgehog signaling (Shh) pathway - cell viability counter screen (AID 1259367); further: nearly all actives have a fitted effect of over 55% in size; further: potency means the concentration at half of the fitted maximal effect
How it was run: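 CellTiter-Fluor signal in conditioned medium-stimulated 3T3 Gli1-Luc cells, 23 hr compound exposure, 37C.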

[16] = qHTS RealTime-Glo MT Cell Viability Assay in HepG2 cells - 0 hour (AID 1224889); further: nearly all actives have a fitted effect of over 50% in size; further: potency means the concentration at half of the fitted maximal effect
How it was run: as §4

[17] = qHTS assay to identify small molecule agonists of the sonic hedgehog signaling (Shh) pathway - cell viability counter screen (AID 1259366); further: nearly all actives have a fitted effect of over 50% in size; further: potency means the concentration at half of the fitted maximal effect
How it was run: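 Stable Gli1-Luc NIH/3T3 clone, 2,000 cells/well. Compound exposure 24hr at 37C. Read-out: CellTiter-Fluor fluorescence.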

[18] = target: Androgen receptor (Homo sapiens) (UniProt P10275); experiment: qHTS assay to identify small molecule antagonists of the androgen receptor (AR) signaling pathway using the MDA cell line in the presence of 0.5 nM R1881 (AID 1259243); further: nearly all actives have a fitted effect of over 50% in size
How it was run: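 MDA-kb2, MMTV-luc (AR/GR elements); 3,000 cells/well; cpd + 0.5 nM R1881 final; 16 hr 37C, 0% CO2; ONE-Glo 30 min RT; luminescence.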

[19] = target: Estrogen receptor (Homo sapiens) (UniProt P03372); experiment: qHTS assay to identify small molecule antagonists of the estrogen receptor alpha (ER-alpha) signaling pathway using the BG1 cell line in the presence of 0.1 nM 17-beta-estradiol (AID 1259244); further: nearly all actives have a fitted effect of over 50% in size
How it was run: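 Luminescence after ONE-Glo (30 min, room temperature) measured ERE-luciferase activity in VM7Luc4E2 cells treated 22 h with compound and 0.1 nM final 17beta-estradiol as stimulator.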

[20] = qHTS assay to identify small molecule phospholipidosis (PLD) inducers (AID 1259344; active means well fitted curve in the direction sought with a large enough effect; an effect the other way counts as inactive or inconclusive)
How it was run: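 Accumulated phospholipid, stained red by LipidTOX during 24 h compound treatment of HepG2 cells at 37 C, is quantified from images as pit number and intensity, normalised per cell using Hoechst-stained nuclei.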

Estrogen receptor (Homo sapiens), sequence (P03372 whole entry, looked up): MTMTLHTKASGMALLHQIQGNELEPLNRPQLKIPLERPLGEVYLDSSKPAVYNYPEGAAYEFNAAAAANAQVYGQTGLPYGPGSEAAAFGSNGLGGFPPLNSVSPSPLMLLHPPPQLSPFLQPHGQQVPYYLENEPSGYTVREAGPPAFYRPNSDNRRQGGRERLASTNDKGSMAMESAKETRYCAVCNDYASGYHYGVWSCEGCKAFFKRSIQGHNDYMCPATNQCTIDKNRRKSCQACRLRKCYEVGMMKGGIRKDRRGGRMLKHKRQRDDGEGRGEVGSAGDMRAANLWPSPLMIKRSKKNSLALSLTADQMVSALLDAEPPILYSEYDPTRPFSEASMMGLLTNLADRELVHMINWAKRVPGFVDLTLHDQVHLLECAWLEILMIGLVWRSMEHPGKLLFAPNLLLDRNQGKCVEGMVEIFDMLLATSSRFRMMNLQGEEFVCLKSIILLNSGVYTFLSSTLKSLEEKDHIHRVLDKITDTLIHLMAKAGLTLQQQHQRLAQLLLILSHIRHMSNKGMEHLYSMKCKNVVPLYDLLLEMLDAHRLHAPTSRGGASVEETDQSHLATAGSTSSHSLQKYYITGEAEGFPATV
Androgen receptor (Homo sapiens), sequence (P10275 whole entry, looked up): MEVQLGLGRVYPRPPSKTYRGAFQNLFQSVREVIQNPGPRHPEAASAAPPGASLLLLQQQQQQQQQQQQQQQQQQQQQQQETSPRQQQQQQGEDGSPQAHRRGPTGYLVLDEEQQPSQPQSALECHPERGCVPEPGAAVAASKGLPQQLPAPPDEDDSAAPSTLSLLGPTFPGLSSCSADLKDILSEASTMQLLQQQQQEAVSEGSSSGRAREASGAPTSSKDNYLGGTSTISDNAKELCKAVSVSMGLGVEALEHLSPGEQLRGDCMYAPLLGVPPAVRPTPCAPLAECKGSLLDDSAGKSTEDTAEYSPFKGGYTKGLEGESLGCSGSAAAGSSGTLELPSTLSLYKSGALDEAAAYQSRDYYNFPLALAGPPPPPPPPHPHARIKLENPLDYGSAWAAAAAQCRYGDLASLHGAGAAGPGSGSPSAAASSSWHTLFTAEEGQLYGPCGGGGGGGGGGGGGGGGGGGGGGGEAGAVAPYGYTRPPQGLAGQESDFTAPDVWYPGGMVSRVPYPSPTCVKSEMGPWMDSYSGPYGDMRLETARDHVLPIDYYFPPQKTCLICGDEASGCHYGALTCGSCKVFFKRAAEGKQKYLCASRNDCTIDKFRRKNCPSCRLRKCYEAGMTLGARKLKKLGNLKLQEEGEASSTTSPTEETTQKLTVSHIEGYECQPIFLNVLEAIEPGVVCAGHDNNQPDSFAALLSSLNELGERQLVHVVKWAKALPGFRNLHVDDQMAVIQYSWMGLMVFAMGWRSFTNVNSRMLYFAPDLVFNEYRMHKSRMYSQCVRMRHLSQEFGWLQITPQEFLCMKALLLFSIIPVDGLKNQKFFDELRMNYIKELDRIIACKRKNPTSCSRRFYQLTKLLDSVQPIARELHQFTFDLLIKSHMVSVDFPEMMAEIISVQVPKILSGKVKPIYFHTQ

Structure (SMILES) | Potency [1] | Potency [2] | Potency [3] | Potency [4] | Potency [5] | Potency [6] | Potency [7] | Potency [8] | Potency [9] | Potency [10] | Potency [11] | Potency [12] | Potency [13] | Potency [14] | Potency [15] | Potency [16] | Potency [17] | Potency [18] | Potency [19] | Potency [20]
Cc1cccc(O)c1N | inactive | inactive | inactive | inactive | inactive | inactive | inactive | inactive | inactive | inactive | 61.8 µM (active) | inactive | inactive | inactive | 61.8 µM (active) |  |  |  |  | 
CC(C)C=O | inactive | inactive | inactive | inactive | inactive | inactive | inactive | inactive | inactive | inactive | inactive | inactive | inactive | inactive | inactive | inactive |  |  |  | 
O=C(O)C[C@H](NC(=O)OCc1ccccc1)C(=O)O | inactive | inactive | inactive | inactive | inactive | inactive | inactive | inactive | inactive | inactive | inactive | inactive | inactive | inactive | inactive |  | inactive |  |  | 
O=[N+]([O-])c1ccc(Nc2ccc(Nc3ccccc3)c(S(=O)(=O)O)c2)c([N+](=O)[O-])c1 | inactive | inactive | inactive | inactive | inactive | inactive | inactive | inactive | inactive | inactive |  |  | inactive | inactive |  |  |  |  |  | 
O=C(/C=C/c1ccccc1)OCCc1ccccc1 | inactive | inactive | inactive | inactive | inactive | inactive | inactive | inactive |  | inactive | inactive | inactive | 30.6 µM (active) | inactive | inactive | inactive | inactive | inactive | inactive | 
C[C@]12CC[C@@H]3c4ccc(O)cc4CC[C@H]3[C@@H]1CC[C@@H]2OC(=O)CCC1CCCC1 | inactive | 54.9 µM (active) | inactive | 49 µM (active) and 23.9 µM (active) | inactive | 49 µM (active) and inactive | 43.6 µM (active) and inactive | 49 µM (active) and inactive |  | 49 µM (active) | inactive | inactive | inactive | inactive | inactive | inactive | 54.5 µM (active) |  | inactive | inactive
C[C@H]1c2cccc(O)c2C(O)=C2C(=O)[C@]3(O)C(O)=C(C(N)=O)C(=O)[C@@H](N(C)C)[C@@H]3[C@@H](O)[C@@H]21 | inactive | inactive | inactive | inactive | inactive | inactive | inactive | inactive |  | inactive | inactive | inactive | inactive | inactive |  | inactive |  | inactive | inactive | inactive
CC(C)=CC(=O)C=C(C)C | inactive | inactive | inactive | inactive | inactive | inactive | inactive | inactive | inactive | inactive | inactive | inactive | inactive | inactive | inactive |  | inactive |  | inactive | 
O=C1c2ccccc2C(=O)c2c(O)c(O)cc(O)c21 | inactive | inactive | inactive | inactive | inactive | inactive | inactive | inactive | inactive | inactive |  |  | inactive | inactive |  | inactive |  |  |  | 
Cc1[nH]cnc1CN1CCc2c(c3ccccc3n2C)C1=O | inactive | inactive | inactive | inactive | inactive | inactive | inactive | inactive |  | inactive | inactive | inactive | inactive | inactive | inactive | inactive | inactive |  |  | inactive
C=CCc1ccccc1OCC(O)CNC(C)C (stereo not drawn) | inactive | inactive | inactive | inactive | inactive | inactive | inactive | inactive |  | inactive | inactive | inactive | inactive | inactive | inactive | inactive | inactive | inactive |  | inactive
Cc1cc(C)cc(N)c1 | inactive | inactive | inactive | inactive | inactive | inactive | inactive | inactive | inactive | inactive | inactive | inactive |  | inactive | inactive |  | inactive | inactive | inactive | 
CC(C)Nc1cccnc1N1CCN(C(=O)c2cc3cc(NS(C)(=O)=O)ccc3[nH]2)CC1 | 9.52 µM (active) | inactive | inactive | inactive | inactive | inactive | inactive | inactive |  | inactive | inactive | inactive | inactive | inactive | inactive | 3.38 µM (active) | inactive |  | inactive | inactive
O=C(CCc1ccc(O)cc1)c1c(O)cc(O)cc1O | 39.8 µM (active) | inactive | inactive | inactive | inactive | inactive | 39.8 µM (active) | 25.1 µM (active) | inactive | inactive | inactive | inactive | inactive | inactive | inactive |  | inactive |  | inactive | 
O=C1CCCCCCCCCCOCCCCO1 | inactive | 49 µM (active) | inactive | inactive | inactive | inactive | inactive | inactive | inactive | inactive | inactive | inactive | inactive | inactive | inactive | inactive | inactive |  |  | 
O=C1NCCN1CCO | inactive | inactive | inactive | inactive | inactive | inactive | inactive | inactive | inactive | inactive | inactive | inactive | inactive | inactive | inactive | inactive | inactive |  |  | 
